# Compound activity: PubChem BioAssay, National Center for Advancing Translational Sciences (NCATS)
# The full list was thinned out, with hits kept by preference.
# Menin-MLL TR inh – qHTS Assay for Inhibitors Targeting the Menin-MLL Interaction in MLL Related Leukemias: Competition With Texas Red Labeled MLL-derived Mutant Peptide. O00255. Menin + Texas Red MLL mutant peptide, fluorescence polarization. AID 1768, 2009. Potency, µM (doses to about 61.6 µM), inactives show at the top dose FP activity change, negative = inhibition, actives largely listed as inhibitors. 270,000 tested, 0.23% active; active = well fitted inhibition curve with a large enough effect in the polarisation, with a control signal flat, not every such curve was filed as active; inconclusive = small, poorly fitted or top-dose-only effect, or effect the other way, or a change in a side signal; inactive = no such curve, though single readings can be large or run the other way; the % refers to the polarisation; also: potency is read from the fitted curve at half-maximal effect; % of control where 0% means no effect
# MLL CXXC-DNA inh – qHTS Fluorescence Polarization Assay for Inhibitors of MLL CXXC domain - DNA interaction. Potency, µM (top dose mostly 115 µM), inactives show at the top dose activity change, negative = inhibition, most hits filed as inhibitors. 290,000 tested, 0.037% active. Histone-lysine N-methyltransferase 2A (Homo sapiens), Q03164. MLL-CXXC / FITC-HOXA9 DNA fluorescence polarization; active = well fitted inhibition curve with a large enough effect in the polarisation, with a control signal flat, not every such curve was filed as active; inconclusive = small, poorly fitted or top-dose-only effect, or effect the other way, or a change in a side signal; inactive = no such curve, though single readings can be large or run the other way; the % refers to the polarisation; also: potency is read from the fitted curve at half-maximal effect
#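 Purified MLL-CXXC (added from a 7 uM solution) was preincubated 5 min at ambient with pinned compounds in 50 mM Tris-HCl pH 7.5, 50 mM NaCl, 1 mM DTT, 0.05% BSA. Fluorescein-labeled HOX-A9 DNA (50 nM solution) followed, 30 min, then polarization read.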
# Menin-MLL FL inh – qHTS Assay for Inhibitors Targeting the Menin-MLL Interaction in MLL Related Leukemias: Competition With Fluorescein Labeled MLL-derived Peptide; Fluorescence polarization, fluorescein-MLL peptide displacement from menin; FP activity change, % at 61.4 µM; 290,000 tested, under 10 active; AID 1766, 2009; active = well fitted curve in the direction sought with a large enough effect in the polarisation, not every such curve was filed as active; inconclusive = small, poorly fitted or top-dose-only effect, or effect the other way, or a change in a side signal; inactive = no such curve, though single readings can be large or run the other way; the % refers to the polarisation; also: % of control where 0% means no effect
# Starred values were filed as active, the others as inactive; ? = inconclusive; / = no result given.
SMILES,Menin-MLL TR inh,MLL CXXC-DNA inh,Menin-MLL FL inh
COc1ccccc1-c1csc(NC(=O)c2cc(-c3cccs3)nc3ccccc23)n1,8.91µM*,10.8%,6.6
O=P1(O)OP(=O)(O)OP(=O)(O)O1.[Al],-7.8%,/,0.9
CC1=CC2=C(OC1N(C)C)c1cccc3cccc(c13)C2=O (stereo unspecified),28.2µM*,-7.4%,?
COc1ccc(-c2csc(NC(=O)c3cc(-c4cccs4)nc4ccccc34)n2)c(OC)c1,/,-10.9%,/
CC(C)C[C@H](NC(=O)[C@H](CC(C)C)NC(=O)[C@H](Cc1ccccc1)NC(=O)[C@@H](N)CO)C(=O)N[C@@H](CCCNC(=N)N)C(=O)N[C@@H](CC(N)=O)C(=O)N1CCC[C@H]1C(=O)N[C@@H](CC(N)=O)C(=O)N[C@@H](CC(=O)O)C(=O)N[C@@H](CCCCN)C(=O)N[C@@H](Cc1ccc(O)cc1)C(=O)N[C@@H](CCC(=O)O)C(=O)N1CCC[C@H]1C(=O)N[C@@H](Cc1ccccc1)C(=O)O,-2.9%,/,2.9
Cn1nc(C(=O)N2CCN(c3ccc([N+](=O)[O-])cc3)CC2)c2c1-c1ccccc1S(=O)(=O)C2,25.1µM*,14.5%,0.1
CN=C1C=CC(=C(c2ccc(N(C)C)cc2)c2ccc(N(C)C)cc2)C=C1,?,-1.3%,-5.7
COc1cc2c3nnc(-c4ccc(F)cc4)c-3cn(Cc3ccccc3F)c2cc1OC,-10.0%,?,?
Cc1cccc(NC(=S)NC(=O)c2cc(-c3ccccc3)nc3ccccc23)c1,35.5µM*,-1.4%,-0.6
COc1ccc(C=C2c3ccccc3C(=O)c3ccccc32)cc1O,39.8%,/,-0.1
COC(=O)C#CC(=O)OC,8.2%,/,-0.2
COc1cc(CNc2ccc(N3CCCC3)cc2)cc(Cl)c1OC,28.2µM*,37.8%,-1.3
Cc1cc(/C=C2/C(=O)N(C)C(=S)N2C)ccc1N1CCCC1,-17.2%,?,?
O=C(NNC(=O)c1cc2cc3ccccc3nc2s1)c1ccc(F)cc1,3.16µM*,30.4%,1.8
Cc1nc2cc(C(=O)O)ccc2s1,-6.9%,-7.0%,0.0
NC1=NC(=O)/C(=C/c2ccc(OCC(=O)O)cc2)S1,-19.3%,30.2%,16.9
COc1ccc(SCCN2CCN(CCc3ccccc3)CCC2=O)cc1,?,/,-3.5
Cn1nc(C(=O)N2CCN(c3ccc(Cl)cc3)CC2)c2c1-c1ccccc1S(=O)(=O)C2,/,-0.6%,/
COc1cccc(NC(=O)Cn2c(=O)oc3cc(S(=O)(=O)N4CCCC4)ccc32)c1,/,-1.1%,7.0
O=C(Nc1nc(-c2ccc(S(=O)(=O)N3CCCC3)cc2)cs1)C1COc2ccccc2O1 (stereo unspecified),10µM*,20.1%,4.9
Nc1ccccc1Oc1ccccc1,-7.4%,/,-0.9
O=C(NC1CCCCC1)N1CCN(C2CCCCC2)CC1,-6.5%,4.5%,0.4
CCCNC(=O)Cn1c(=O)/c(=C\c2ccc(-c3cccc([N+](=O)[O-])c3)o2)s/c1=C\C(=O)C(C)(C)C,?,-7.6%,-3.0
CC[C@H](C)[C@H](NC(=O)[C@H](C)NC(=O)[C@H](Cc1cnc[nH]1)NC(=O)[C@@H]1CCCN1C(=O)CNC(=O)[C@H](CC(C)C)NC(=O)[C@H](CC(C)C)NC(=O)[C@H](Cc1ccc(O)cc1)NC(=O)CNC(=O)[C@H](C)NC(=O)[C@H](CO)NC(=O)[C@H](CC(N)=O)NC(=O)[C@H](CC(C)C)NC(=O)[C@@H](NC(=O)[C@H](Cc1c[nH]c2ccccc12)NC(=O)CN)[C@@H](C)O)C(=O)N[C@@H](CC(=O)O)C(=O)N[C@@H](CC(N)=O)C(=O)N[C@@H](Cc1cnc[nH]1)C(=O)N[C@@H](CCCNC(=N)N)C(=O)N[C@@H](CO)C(=O)N[C@@H](Cc1ccccc1)C(=O)N[C@@H](CO)C(=O)N[C@@H](CC(=O)O)C(=O)N[C@@H](CCCCN)C(=O)N[C@@H](Cc1cnc[nH]1)C(=O)NCC(=O)N[C@@H](CC(C)C)C(=O)N[C@H](C(N)=O)[C@@H](C)O,0.9%,/,-0.2
O=c1[nH]c2cc(Cl)c(O)cc2o1,13.7%,/,2.2
SMILES,Menin-MLL TR inh,MLL CXXC-DNA inh,Menin-MLL FL inh
CCOc1ccc2nc3cc(N)ccc3c(N)c2c1,?,-28.5%,?
CCN(CC)CCNC(=O)c1cc2c(-c3ccc(Cl)cc3)nn(C)c2s1,-19.7%,-16.1%,-1.4
COc1cc2c(c(OC)c1OC)-c1c(cc(OC)c(OC)c1OC)CC(C)C(C)C2 (stereo unspecified),-25.9%,/,-4.2
O=C(COC(=O)CCC1CCCC1)Nc1nc2c(F)c(F)c(F)cc2s1,25.1µM*,1.4%,10.1
COC(=O)c1c(-n2c(C)cc(C=O)c2C)sc2c1CCCC2,28.2µM*,23.8%,3.0
COc1ccccc1-c1cc(C(=O)Nc2ccc(F)cc2F)no1,11.2µM*,-9.8%,4.6
O=C(O)c1cccc(N2C(=O)c3cc([N+](=O)[O-])cc4cc([N+](=O)[O-])cc(c34)C2=O)c1,?,31.6µM*,11.5
C=COC(=O)/C=C/C,-2.4%,/,3.1
CS(=O)(=O)n1nc(-c2ccc(Cl)cc2)nc1N,3.8%,-14.3%,0.2
CCCC(=O)Nc1nnc(SCC(=O)Nc2nc(C)cs2)s1,/,14.4%,/
Cc1cccc(-c2cc(C(=O)Nc3ccc4c(c3)OCCO4)c3ccccc3n2)c1,1.5%,12.6%,5.0
COc1cccc(CNc2ccc3c(c2)nc(C)n3C)c1OC,-4.9%,1.8%,-0.9
CC(=O)Nc1ccc(S(=O)(=O)Oc2ccc(/C=C3\SC(N)=NC3=O)cc2)cc1,14.1µM*,2.0%,-1.0
c1ccc(-c2ccc(OCCN3CCCC3)cc2)cc1,-20.2%,/,5.2
CCCNC(=O)Cn1c(=O)/c(=C\c2ccc(-c3ccc([N+](=O)[O-])cc3)o2)s/c1=C\C(=O)C(C)(C)C,17.8µM*,1.5%,?
CNC(=O)[C@]1(C(F)(F)F)C[C@H](CCC2CCCCC2)CCCO1,-16.0%,/,3.0
Cc1ccc(O)c(Nc2c3ccccc3nc3ccccc23)c1,12.6µM*,30.4%,-12.2
